The OligoGym collection

Target: FCHSD2
Assay: pooled miR-30 sensor sort-seq; sequence = guide strand
Details: shRNA
Also: reference of the scale not given here.

In order of falling sensor-assay potency score (higher = more potent):
1. TTTAGCTAAATCTTTCACTGTC  1.33
2. TTTAAGCTTCTCACTGTCCTTG  0.228
3. TTCGGTATCTGCATTAAGCGAG  0.0519
4. TTATCTTCAAACTCTTCGCCTT  -0.0794
5. TTTTCTTGCAAAAACAGCTGAA  -0.0894
6. TTCTGTTCTAGCTCTGCTCGGC  -0.12
7. TAACTTTACACTTGCCTTCTGT  -0.129
8. TATCTTCAAACTCTTCGCCTTC  -0.452
9. TTTCTGATTCTAACTGTCGGCT  -0.5
10. TGCTTTAGCAGGTCCAACCGGG  -0.504
11. TAGGAATAAACAACTTTGCAGG  -0.656
12. TAGCTTTGGAATTACACTCAGA  -0.799

Target: FCRL4
Assay: as above
Details: shRNA

In order of rising sensor-assay potency score (higher = more potent):
1. TAGAACTGAAATCCATTGCAAG  -0.914
2. TTGCATAGAACTGAAATCCATT  -0.778
3. TACATCAACATACAACGACTGA  -0.697
4. TAGACAACTGAGACATCCTTAT  -0.682
5. TTATTTGAACTTGCTTGTGGGA  -0.64
6. TTCTCTGTTGCATAGAACTGAA  -0.545
7. TATTTGAACTTGCTTGTGGGAT  -0.378
8. TTATTTTGAAATTTGATCTAAA  -0.106
9. TTATCCTCTAGAAGTGTCCTGG  0.145
10. TAGGCTGAGAGTCTGTAGCTTT  0.173
11. TAGAGCTGATCTTTCCAGCTGA  0.365
12. TGTTATTTGAACTTGCTTGTGG  0.392
